# Reference: PubChem BioAssay AID588342 (National Center for Advancing Translational Sciences (NCATS), 2011)
# Out of some 360,000 compounds screened, about 25,000 (6.9%) were called active. Not shown: some 9% with an inconclusive outcome. Calls follow the shape of the dose curve; as a rule, active = well fitted inhibition curve with a large enough effect; inconclusive = small, poorly fitted or top-dose-only effect; inactive = flat fitted curve, though single readings scatter. What follows is part of a selection rich in actives, with near analogues and random picks from the rest.
# Target: Luciferin 4-monooxygenase (Photinus pyralis) (UniProt P08659)
# Test: qHTS profiling assay for firefly luciferase inhibitor/activator using purifed enzyme and Km concentrations of substrates (counterscreen for miR-21 project); also: nearly all actives have a fitted effect of over 55% in size;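 as to activity change, negative = inhibition: plate controls were vehicle for no effect and reference inhibitor for full effect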
# Conditions: purified FLuc, luminescence inhibition; series mostly up to 57.5 µM; activity change, negative = inhibition: at the top concentration
# Procedure, shortened: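 Biochemical qHTS of compounds, final roughly 60 µM downward over six points, against 10 nM purified firefly luciferase using Km concentrations of substrates (10 uM D-luciferin, 10 uM ATP) in Tris acetate pH 7.5 buffer; luminescence output.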
# Potency is read from the fitted curve at half-maximal effect.
# Sequence of Luciferin 4-monooxygenase (Photinus pyralis) (P08659 whole entry, looked up): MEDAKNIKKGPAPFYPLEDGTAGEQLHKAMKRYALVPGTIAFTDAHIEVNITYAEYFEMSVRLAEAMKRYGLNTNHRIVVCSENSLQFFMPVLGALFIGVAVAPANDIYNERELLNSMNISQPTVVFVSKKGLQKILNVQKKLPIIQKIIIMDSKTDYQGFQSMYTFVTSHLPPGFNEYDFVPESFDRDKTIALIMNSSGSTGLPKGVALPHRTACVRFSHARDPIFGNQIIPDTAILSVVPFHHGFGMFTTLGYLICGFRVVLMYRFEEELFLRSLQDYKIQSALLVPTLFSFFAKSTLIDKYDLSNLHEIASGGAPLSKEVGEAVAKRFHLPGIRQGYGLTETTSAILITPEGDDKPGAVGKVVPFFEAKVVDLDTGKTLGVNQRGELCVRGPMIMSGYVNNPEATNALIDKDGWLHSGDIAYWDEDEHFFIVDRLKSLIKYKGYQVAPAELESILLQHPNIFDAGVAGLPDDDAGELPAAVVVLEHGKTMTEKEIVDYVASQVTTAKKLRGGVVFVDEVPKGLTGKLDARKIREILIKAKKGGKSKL
Structure (SMILES),"activity change, negative = inhibition",Potency
Cc1ccc(C)c(NC(=O)COC(=O)CSc2ccccc2)c1,6.9% (inactive),–
O=C(NCc1ccccc1Cl)c1csc2c1CCCCC2,-13.1% (inactive),–
CC(=O)C1(C)N(O)C(C)(C)C(c2cccs2)=[N+]1[O-] (configuration not stated),–,0.301 µM (active)
COc1ccc(NC(=O)CCCc2nnc3n(CCC(C)C)c(=O)c4sccc4n23)c(OC)c1,1.17% (inactive),–
O=C(CN1C2=NCCN2c2ccccc21)c1cccs1,5.98% (inactive),–
CN(C)c1ccnc2sc3c(=O)n(Cc4ccccc4)cnc3c12,3.33% (inactive),–
CCCCSc1nc2ccccc2[nH]1,–,16.9 µM (active)
CC(=O)Nc1ccc(/C=C/C(=O)c2ccccc2)cc1,–,1.35 µM (active)
COc1ccc(OC)c(NC(=O)Cc2cccs2)c1,-4.29% (inactive),–
Cc1cccc(NC(=O)Cn2c(C(F)(F)F)nc3ccccc32)c1C,3.57% (inactive),–
CN(CC(=O)Nc1c(Cl)cccc1Cl)C(=O)CC1OC(=O)c2ccccc21 (configuration not stated),3.1% (inactive),–
O=C(COc1ccc(Cl)cc1)Nc1ccc2oc(=O)ccc2c1,0.477% (inactive),–
C=CCC(NC(=O)Cc1ccccc1)C(=O)NCCC (configuration not stated),-1.36% (inactive),–
CCCN(CC1CC1)C(=S)NC(=O)c1ccccc1Br,-1.63% (inactive),–
COC(=O)[C@@H](NC(=O)Nc1cc(Cl)ccc1C)C(C)C,-4.44% (inactive),–
COc1ccc(CC(=O)Nc2nnc3n2CCS3)cc1OC,-3.34% (inactive),–
CCc1ccc(S(=O)(=O)c2nnn3c2nc(N2CCN(CC)CC2)c2sccc23)cc1,1.88% (inactive),–
CCS(=O)(=O)c1cc([N+](=O)[O-])c(Sc2ccccc2N)s1,–,4.26 µM (active)
Cc1ccc(-n2ncc3c(NCCCn4ccnc4)ncnc32)cc1Cl,–,12 µM (active)
Cc1cc(C)cc(NC(=O)NC2CCCCCCC2)c1,–,10.7 µM (active)
CN(CC(=O)Nc1cccc(F)c1)CC(=O)Nc1cccc([N+](=O)[O-])c1,6.15% (inactive),–
Nc1ccc(-c2nnc(-c3ccc(-c4ccccc4)cc3)o2)cc1,–,2.69 µM (active)
Cc1cc(C)c(NC(=O)c2cc3sc(Cl)cc3n2C)c(C)c1,-8.09% (inactive),–

Structure (SMILES),"activity change, negative = inhibition",Potency
CN(C)c1ccc(NC(=O)CSc2nc(-c3ccco3)cc(C(F)(F)F)n2)cc1,2.16% (inactive),–
CCC(CC)c1nnc(NC(=O)/C=C/c2ccco2)s1,2.36% (inactive),–
COc1ccc(CNC(=O)CNC(=O)c2sc3ccccc3c2Cl)cc1OC,-0.179% (inactive),–
COC(=O)CC1=NN(c2ccccc2)C(=O)C1,1.6% (inactive),–
COc1ccc(S(=O)(=O)N2CCN(CC(=O)NCC3(N4CCOCC4)CCCCC3)CC2)cc1,7.45% (inactive),–
COc1ccc(C(=O)COC(=O)CCCC(=O)Nc2cc(C(F)(F)F)ccc2Cl)cc1,–,2.13 µM (active)
COc1ccc(OC)c(NC(=O)Cn2c(=O)n(Cc3ccccc3)c(=O)c3ccccc32)c1,-0.577% (inactive),–
CNc1nc(Nc2ccc(C)c(Cl)c2)nc(N)c1[N+](=O)[O-],–,4.78 µM (active)
COc1ccc(N2CCN(c3cc(C)nc4nncn34)CC2)cc1,-7.53% (inactive),–
CC1CCCC(C)N1C(=O)CN1CCN(c2nc(-c3ccc(F)cc3)cs2)CC1 (configuration not stated),-6.06% (inactive),–
O=C(Nc1ccccc1)c1cc2ccccc2[nH]1,–,9.53 µM (active)
CC(=O)c1ccc(OCCCC(=O)Nc2ccc(C)c(S(=O)(=O)N3CCOCC3)c2)cc1,-0.819% (inactive),–
COCCn1c(C)cc(C2=NNC(=Nc3ccc(F)cc3)SC2)c1C,–,3.38 µM (active)
CN(C)c1nc(Nc2ccc(Cl)c(Cl)c2)nc(N(C)C)n1,0.513% (inactive),–
Cc1ccc(OS(=O)Nc2cccc3nccnc23)cc1 (configuration not stated),-1.56% (inactive),–
CCC(=O)N1CCc2cc(Br)cc(S(=O)(=O)CCC(=O)NCc3ccccc3OC)c21,-9.49% (inactive),–
COc1ccc(NC(=O)CN(C)C(=O)c2n[nH]c3ccccc23)cc1,–,23.9 µM (active)
COc1ccc(CCNc2nc(-c3ccc(F)cc3)cc(C(F)(F)F)n2)cc1OC,2.3% (inactive),–
Cc1ccc(Cl)cc1NC(=O)/C(C#N)=C\c1cn(Cc2ccc(F)cc2)c2ccccc12,0.524% (inactive),–
COc1ccccc1NC(=O)c1oc2ccccc2c1NC(=O)C(C)C,-2.09% (inactive),–
COc1ccc(C)cc1NC(=O)c1cc(-c2ccccc2)nc2c1cnn2C(C)C,1.45% (inactive),–
COC(=O)c1nc(NC(=O)c2ccc(F)cc2)n[nH]1,-14.8% (inactive),–
Cc1c(C(=O)Nc2ccccn2)oc2ccc(Br)cc12,–,2.13 µM (active)

Structure (SMILES),"activity change, negative = inhibition",Potency
CNS(=O)(=O)c1ccc(C(=O)NCC(=O)NCCc2ccc3c(c2)OCCO3)cc1,1.07% (inactive),–
COc1ccc(CNC(=O)c2cc3c(=O)[nH]c4ccc(C)cc4c3s2)c(OC)c1,-8.78% (inactive),–
CCOc1ccc(-n2c(SCC(N)=O)nnc2-c2ccco2)cc1,-0.757% (inactive),–
CCOc1ccc(S(=O)(=O)c2cn(Cc3ccc(OC)cc3)c3ccc(F)cc3c2=O)cc1,-3.31% (inactive),–
CN1CCN(C(CNC(=O)c2ccccc2F)c2ccc3c(c2)OCO3)CC1 (configuration not stated),-1.47% (inactive),–
O=C(Nc1ccon1)c1sc2ccccc2c1Cl,–,7.57 µM (active)
Cc1cccc(N2CCN(C(=O)c3oc(=O)c4ccccc4c3-c3ccccc3)CC2)c1C,-0.455% (inactive),–
COc1ccccc1CNC(=O)Cn1nc(C)c2nn(-c3ccc(Cl)cc3)c(C)c2c1=O,-10.1% (inactive),–
CCN(CC(=O)Nc1ccccc1C(=O)NC1CC1)Cc1cccs1,2.69% (inactive),–
Cc1ccc(Cl)cc1N1CCN(C(=O)c2cn(C)c3ccc(S(=O)(=O)N(C)C4CCCCC4)cc3c2=O)CC1,-2.62% (inactive),–
Cc1ccc2oc(=O)c3cnn(CC(=O)NCc4ccccc4Cl)c3c2c1,0.217% (inactive),–
CCOC(=O)c1cnc(SCC(=O)NCc2ccco2)nc1N,-1.53% (inactive),–
CCc1ccc(Oc2coc3cc(O)ccc3c2=O)cc1,–,23.9 µM (active)
Cc1c(Cl)cnc(NC(=O)COC(=O)c2ccc(S(=O)(=O)NCc3ccco3)cc2)c1Cl,-2.56% (inactive),–
COc1ccc(C(=O)OCC(=O)Nc2cccc(C(C)=O)c2)cc1OC,-4.57% (inactive),–
COc1ccc(Cn2c(=O)c3oc4ccccc4c3n(CC(=O)Nc3ccc(F)cc3F)c2=O)cc1,1.11% (inactive),–
COc1ccc(C2(C)NC(=O)N(CC(=O)c3ccc4c(c3)OCO4)C2=O)cc1 (configuration not stated),5.52% (inactive),–
Cc1cccc(-n2c(=O)c3c(c4cc(C)ccc4n3C)n(CC(=O)Nc3ccccc3Cl)c2=O)c1,-3.48% (inactive),–
CC(=O)Nc1ccc(NC(=O)C(NS(=O)(=O)c2ccc3c(c2)OCCO3)C(C)C)cc1 (configuration not stated),2.54% (inactive),–
CC1=NN(Cc2ccccc2)C(=O)/C1=C/c1ccc(N(C)C)cc1,–,6.75 µM (active)
CCCn1c(C2CCCN2c2nc(-c3ccc(OC)cc3)cs2)nc2ccccc21 (configuration not stated),-4.67% (inactive),–
